A number with no mark means an inactive call. A call without a number means that no potency is given here. Some structures have more than one record in an assay (separate samples or runs), and their calls can disagree. Activity calls are given as the source filed them. Unless noted, calls follow the shape of the dose curve; as a rule, active = well fitted curve in the direction sought with a large enough effect in the repeat runs; inconclusive = weak or mixed curves; inactive = flat fitted curve, though single readings scatter. Residues, ends and D or L forms follow the SMILES beside them.
Tests used:
[1] = qHTS assay to test for compound auto fluorescence at 535 nm (green) in HEK293 cells (AID 720680)
[2] = qHTS assay to test for compound auto fluorescence at 460 nm (blue) in HEK293 cell free culture (AID 720681)
Summary of the method: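 Blue fluorescence (Ex 405/Em 460 nm, triamterene-equivalent) was read immediately after pin transfer of compound or DMSO into medium (DMEM, 10% FBS) without cells.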

[3] = qHTS assay to test for compound auto fluorescence at 535 nm (green) in HEK293 cell free culture (AID 720682)
Summary of the method: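 Intrinsic compound fluorescence is measured in culture medium containing 10% FBS, with excitation at 485 nm and detection at 535 nm, referenced to fluorescein.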

[4] = qHTS assay to test for compound auto fluorescence at 590 nm (red) in HEK293 cell free culture (AID 720683)
Summary of the method: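 Red-channel autofluorescence of compounds in culture medium (DMEM, 10% FBS), no cells, measured at 540/590 nm. Rose Bengal sodium is the reference fluorophore for equivalence.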

[5] = qHTS assay to test for compound auto fluorescence at 590 nm (red) in HepG2 cell free culture (AID 720684)
Summary of the method: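 Cell-free; medium MEM + 10% FBS; compound or DMSO added by pintool; read Ex 540/Em 590 nm; Rose Bengal sodium as red reference fluorophore.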

[6] = qHTS assay to test for compound auto fluorescence at 460 nm (blue) in HepG2 cell free culture (AID 720685)
Summary of the method: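 Cell-free plates of MEM plus 10% FBS received 23 nL compound or DMSO vehicle; blue-channel (405/460 nm) intensity scored against triamterene as reference fluorophore.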

[7] = qHTS assay to test for compound auto fluorescence at 535 nm (green) in HepG2 cell free culture (AID 720686)
[8] = qHTS assay to test for compound auto fluorescence at 460 nm (blue) in HepG2 cells (AID 720687)
Summary of the method: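 Blue-channel autofluorescence (Ex/Em 405/460 nm, triamterene-equivalent) was measured after 1 hr compound exposure at 37 C, 5% CO2. Cells were HepG2, plated overnight at 37 C in MEM plus 10% FBS.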

[9] = molecular target: Glucocorticoid receptor (Homo sapiens) (UniProt P04150); assay: qHTS assay to identify small molecule agonists of the glucocorticoid receptor (GR) signaling pathway (AID 720691; active = well fitted activation curve with a large enough effect in the signal ratio in the repeat runs, not every such curve was filed as active; inconclusive = weak or mixed curves, or effect the other way; inactive = no such curve, though single readings can be large or run the other way; the % refers to the signal ratio); details: GR-bla HeLa, beta-lactamase reporter ratio, 18 h
Summary of the method: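 Compounds in DMSO, alongside positive controls, were added to GR-bla HeLa reporter cells and incubated 18 h at 37 C; GRE-driven beta-lactamase was detected by fluorescence after 2 h with FRET substrate at room temperature.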

[10] = molecular target: Glucocorticoid receptor (Homo sapiens) (UniProt P04150); assay: qHTS assay to identify small molecule antagonists of the glucocorticoid receptor (GR) signaling pathway (AID 720692; active = well fitted inhibition curve with a large enough effect in the signal ratio in the repeat runs, not every such curve was filed as active; inconclusive = weak or mixed curves, or effect the other way; inactive = no such curve, though single readings can be large or run the other way; the % refers to the signal ratio; also: potency is read from the fitted curve at half-maximal effect)
Summary of the method: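 In a 1536-well cell format, compounds were added 4 h after seeding GR-bla HeLa cells, together with dexamethasone at 5 nM final; reporter activity was measured by FRET-substrate fluorescence following 18 h at 37 C.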

[11] = activation: at 62.4 µM (top of the series)

Glucocorticoid receptor (Homo sapiens), sequence (P04150 whole entry, looked up): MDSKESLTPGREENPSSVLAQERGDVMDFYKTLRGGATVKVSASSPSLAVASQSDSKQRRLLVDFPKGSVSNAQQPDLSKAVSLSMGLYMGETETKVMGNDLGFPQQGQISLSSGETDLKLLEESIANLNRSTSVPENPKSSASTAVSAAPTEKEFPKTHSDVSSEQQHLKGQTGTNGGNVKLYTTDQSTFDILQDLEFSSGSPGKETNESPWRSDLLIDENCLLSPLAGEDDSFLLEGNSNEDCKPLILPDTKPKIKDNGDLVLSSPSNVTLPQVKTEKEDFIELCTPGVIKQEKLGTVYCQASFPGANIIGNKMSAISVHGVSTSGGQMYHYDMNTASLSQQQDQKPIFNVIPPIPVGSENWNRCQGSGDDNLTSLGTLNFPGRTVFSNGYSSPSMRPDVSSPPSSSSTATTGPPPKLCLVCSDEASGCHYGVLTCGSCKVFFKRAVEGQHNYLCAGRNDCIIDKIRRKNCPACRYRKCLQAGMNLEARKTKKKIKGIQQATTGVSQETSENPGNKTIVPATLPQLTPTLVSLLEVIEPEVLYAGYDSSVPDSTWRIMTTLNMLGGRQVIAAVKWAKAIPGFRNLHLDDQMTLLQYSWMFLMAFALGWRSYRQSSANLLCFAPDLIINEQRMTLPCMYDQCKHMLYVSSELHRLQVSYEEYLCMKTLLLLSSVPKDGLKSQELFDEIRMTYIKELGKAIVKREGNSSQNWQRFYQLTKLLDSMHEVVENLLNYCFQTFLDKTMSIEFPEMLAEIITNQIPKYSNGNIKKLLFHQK

SMILES	outcome [1]	Potency [2]	outcome [3]	outcome [4]	outcome [5]	Potency [6]	Potency [7]	Potency [8]	Potency [9, 11]	Potency [10]	activation [9, 11]	activation ([9]; at 62.4 µM (top of the series)) [%]
C[C@H]1O[C@@H](O[C@H]2CC[C@@]3(C)[C@H](CC[C@@H]4[C@@H]3C[C@@H](O)[C@]3(C)[C@@H](C5=CC(=O)OC5)CC[C@]43O)C2)C[C@H](O)[C@@H]1O[C@H]1C[C@H](O)[C@H](O[C@H]2C[C@H](O)[C@H](O[C@@H]3O[C@H](CO)[C@@H](O)[C@H](O)[C@H]3O)[C@@H](C)O2)[C@@H](C)O1	inactive	inactive	inactive	inactive	inactive	inactive	inactive	inactive	inactive	–	–	–
NS(=O)(=O)c1cc(Cl)c(Cl)c(S(N)(=O)=O)c1	inactive	inactive	inactive	inactive	inactive	inactive	inactive	inactive	inactive	inactive	–	–
CC/C=C\C/C=C\C/C=C\C/C=C\C/C=C\CCCC(=O)O	inactive	inactive	inactive	inactive	inactive	inactive	inactive	inactive	inactive	–	–	–
CCCCC/C=C\C=C\C(=O)OCC	inactive	inactive	inactive	inactive	inactive	inactive	inactive	inactive	inactive	45.5 µM (active)	–	–
O=C(CCN1CCC(c2ccccc2)C1)c1ccc2c(c1)OCCO2 (stereo unspecified)	inactive	inactive	inactive	inactive	inactive	inactive	inactive	inactive	inactive	–	–	–
CC(C)[N+]1(C)[C@@H]2CC[C@H]1CC(OC(=O)C(CO)c1ccccc1)C2 (stereo partly specified)	inactive	inactive	inactive	inactive	inactive	inactive	inactive	inactive	inactive	–	–	–
O=C1c2c(O)cccc2[C@H]([C@@H]2O[C@H](CO)[C@@H](O)[C@H](O)[C@H]2O)c2cc(CO)cc(O)c21	inactive	inactive	inactive	inactive	inactive	inactive	inactive	inactive	–	inactive	14.2% [inconclusive] (active)	-0.87
Cc1cc(Br)ccc1NC(=O)CCl	inactive	inactive	inactive	inactive	inactive	inactive	inactive	inactive	inactive	–	–	–
O=C1CCCCCCCCCCCCCC1	inactive	inactive	inactive	inactive	inactive	inactive	inactive	inactive	inactive	inactive	–	–
C/C=C/C1=C(C(=O)O)N2C(=O)[C@@H](NC(=O)[C@H](N)c3ccc(O)cc3)[C@H]2SC1	inactive	inactive	inactive	inactive	inactive	inactive	inactive	inactive	inactive	inactive	–	–
CCN(CC)CCOC[C@H]1O[C@@H](O)[C@H](OCCN(CC)CC)[C@@H](O)[C@@H]1O	inactive	inactive	inactive	inactive	inactive	inactive	inactive	inactive	–	inactive	–	–
C(=C\c1ccncc1)/c1ccccc1	inactive	inactive	inactive	inactive	inactive	inactive	inactive	inactive	–	inactive	–	–
Cc1onc(-c2c(F)cccc2Cl)c1C(=O)N[C@@H]1C(=O)N2[C@@H]1SC(C)(C)[C@@H]2C(=O)O	inactive	inactive	inactive	inactive	inactive	inactive	inactive	inactive	inactive	inactive	–	–
CC(C)[C@H](NC(=O)[C@H](CC(=O)O)NC(=O)[C@H](CCCCN)NC(=O)[C@@H](N)CCCN=C(N)N)C(=O)N[C@@H](Cc1ccc(O)cc1)C(=O)O (H-RKDVY-OH)	inactive	inactive	inactive	inactive	inactive	inactive	inactive	inactive	–	inactive	–	–
C[N+](C)(C)CCOP(=O)(O)OP(=O)([O-])OC[C@H]1O[C@@H](n2ccc(N)nc2=O)[C@H](O)[C@@H]1O	inactive	inactive	inactive	inactive	inactive	inactive	inactive	inactive	inactive	inactive	–	–
CCN(CC)C(=O)c1cccnc1	inactive	inactive	inactive	inactive	inactive	inactive	inactive	inactive	–	inactive	–	–
O=C[C@H](O)[C@@H](O)[C@@H](O)[C@H](O)CO	inactive	inactive	inactive	inactive	inactive	inactive	inactive	inactive	inactive	inactive	–	–
NCCCC(=O)O	inactive	inactive	inactive	inactive	inactive	inactive	inactive	inactive	inactive	inactive	–	–
CN1CC[C@H](c2c(O)cc(O)c3c(=O)cc(-c4ccccc4Cl)oc23)[C@H](O)C1	inactive	inactive	inactive	inactive	inactive	inactive	inactive	inactive	–	0.674 µM (active)	–	–

Reference: PubChem BioAssay (Tox21)
